# Inconclusive results are not listed. Where a call stands in place of a potency, no number is given. Calls of active or inactive are those of the source. The call rests on the fitted dose curve; in most records, active means well fitted curve in the direction sought with a large enough effect; inconclusive means small, poorly fitted or top-dose-only effect, or another doubt; inactive means no such curve, though single readings can be large; an effect the other way counts as inactive or inconclusive.
# How the values were obtained:
# [1] = qHTS of pediatric cancer cell lines to identify multiple opportunities for drug repurposing: Primary screen for TC32 cells (AID 1347089); further: nearly all actives have a fitted effect of over 60% in size
# Method in brief: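 TC32 cells, 500-1,000/well in growth medium, compound-treated 48 h at 37 °C; viability from CellTiter-Glo luminescence. Primary screen: MIPE 11-point (0.78 nM–46 µM final), NPC 8-point (0.59 nM–46 µM final); confirmatory at 11-point dilutions.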
# [2] = qHTS of pediatric cancer cell lines to identify multiple opportunities for drug repurposing: Primary screen for DAOY cells (AID 1347090); further: nearly all actives have a fitted effect of over 55% in size
# Method in brief: (§1)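 Eight- or eleven-point concentration series, 48 h treatment at 37 degrees C in growth media; readout CellTiter-Glo luminescence. Potency and efficacy were taken from the concentration-response curves.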
# [3] = qHTS of pediatric cancer cell lines to identify multiple opportunities for drug repurposing: Primary screen for SJ-GBM2 cells (AID 1347091)
# Method in brief: as §1
# [4] = qHTS of pediatric cancer cell lines to identify multiple opportunities for drug repurposing: Primary screen for A673 cells (AID 1347092); further: nearly all actives have a fitted effect of over 45% in size
# Method in brief: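 A673 cells (500-1,000 cells/well) were treated 48 hours at 37 degrees C with compounds at 11-point (0.78 nM to 46 µM) or 8-point (0.59 nM to 46 µM) dilutions. Viability read by CellTiter-Glo luminescence; concentration-response curves fitted.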
# [5] = qHTS of pediatric cancer cell lines to identify multiple opportunities for drug repurposing: Primary screen for BT-37 cells (AID 1347094)
# Method in brief: (§2)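 Readout: CellTiter-Glo luminescence, 48 h treatment. Controls DMSO (neutral) and bortezomib 2.3 µM final (positive). Potency and efficacy taken from primary-screen concentration-response curves.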
# [6] = qHTS of pediatric cancer cell lines to identify multiple opportunities for drug repurposing: Primary screen for NB-EBc1 cells (AID 1347095)
# Method in brief: as §2
# [7] = qHTS of pediatric cancer cell lines to identify multiple opportunities for drug repurposing: Primary screen for U-2 OS cells (AID 1347096); further: nearly all actives have a fitted effect of over 50% in size
# Method in brief: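 Cells (500-1,000/well) in growth media were settled 5 h at 37 degrees C, then given compounds for 48 h. Viability was read as CellTiter-Glo luminescence. Primary runs used MIPE at 11 points (0.78 nM-46 µM) and NPC at 8 points (0.59 nM-46 µM); follow-ups used 11 points.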
# [8] = qHTS of pediatric cancer cell lines to identify multiple opportunities for drug repurposing: Primary screen for Saos-2 cells (AID 1347097); further: nearly all actives have a fitted effect of over 40% in size
# Method in brief: as §2
# [9] = qHTS of pediatric cancer cell lines to identify multiple opportunities for drug repurposing: Primary screen for SK-N-SH cells (AID 1347098); further: nearly all actives have a fitted effect of over 65% in size
# Method in brief: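 Cells (500-1,000/well) rested 5 h, then received compounds for 48 h; metabolically active cells were measured by CellTiter-Glo luminescence. Final concentrations spanned up to 46 µM (MIPE, 11-point) or 0.59 nM-46 µM (NPC, 8-point) in primary screens, 11-point in follow-ups.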
# [10] = qHTS of pediatric cancer cell lines to identify multiple opportunities for drug repurposing: Primary screen for SK-N-MC cells (AID 1347093)
# Method in brief: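 Metabolically active cells were quantified by ATP-dependent luminescence (CellTiter-Glo, 15 min at room temperature) following 48 h treatment. Cells had been plated at 500-1,000 per well and settled for 5 h beforehand.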
# Potency means the concentration at half of the fitted maximal effect.
Compound,Potency [1],Potency [2],Potency [3],Potency [4],Potency [5],Potency [6],Potency [7],Potency [8],Potency [9],Potency [10]
CC(=O)Nc1ccc(OC[C@](C)(O)C(=O)Nc2ccc([N+](=O)[O-])c(C(F)(F)F)c2)cc1,inactive,inactive,inactive,inactive,inactive,inactive,inactive,inactive,inactive,
CC[C@@]1(O)C(=O)OCc2c1cc1n(c2=O)Cc2cc3ccccc3nc2-1,26.2 nM (active),46.9 nM (active),,23.5 nM (active),13.7 nM (active),8.3 nM (active),1180 nM (active),,121 nM (active),7.4 nM (active)
COc1ccc(C(=O)c2c(C)n(CCN3CCOCC3)c3cc(I)ccc23)cc1,inactive,18700 nM (active),18700 nM (active),14800 nM (active),,20900 nM (active),,18700 nM (active),,1480 nM (active)
CC[C@@H]1[C@@H](C)O[C@@](O)([C@@H](C)[C@H](O)[C@H](C)[C@H]2OC(=O)C=CC=C[C@@H](C)[C@@H]([C@@H](C)[C@@H](O)[C@H](C)[C@@]3(O)C[C@H](O[C@H]4C[C@H](O)[C@H](O)[C@H](C)O4)[C@H](CC)[C@@H](C)O3)OC(=O)C=CC=C[C@@H]2C)C[C@H]1O[C@H]1C[C@H](O)[C@H](O)[C@H](C)O1,18600 nM (active),469 nM (active),,743 nM (active),685 nM (active),418 nM (active),935 nM (active),,21500 nM (active),372 nM (active)
COc1ccc2c(c1)[C@]13CCCCC1C(C2)N(C)CC3 (stereo partly specified),inactive,inactive,inactive,inactive,inactive,inactive,,inactive,,
CC1(C)CC/C(=C/c2ccc(Cl)cc2)C1(O)Cn1cncn1 (stereo unspecified),inactive,inactive,,inactive,inactive,inactive,inactive,,,inactive
CCN1C[C@]2(OC(=O)c3ccccc3NC(C)=O)CC[C@H](OC)[C@@]34[C@H]5CC6[C@@H](OC)C[C@](O)(C(C[C@@H]23)[C@@H]14)[C@@]5(O)[C@@H]6OC,inactive,inactive,inactive,inactive,inactive,inactive,inactive,,,
COCC1(CO)C(=O)C2CCN1CC2 (stereo unspecified),20800 nM (active),23500 nM (active),2090 nM (active),2350 nM (active),1220 nM (active),264 nM (active),,8330 nM (active),1080 nM (active),1180 nM (active)
COC(C)(C)CCCC(C)C/C=C/C(C)=C/C(=O)OC(C)C (stereo unspecified),inactive,inactive,inactive,inactive,inactive,inactive,,,inactive,inactive
CC(C)(C)NC[C@H](O)c1ccc(O)cc1Cl,inactive,inactive,,inactive,inactive,inactive,inactive,inactive,inactive,inactive
C#CC1(O)CCC2C3CCC4=CC(=O)CCC4(C)C3CCC21C (stereo unspecified),inactive,inactive,inactive,inactive,inactive,,inactive,,inactive,
CC1=NN=C(c2ccc(N)cc2)c2cc3c(cc2C1)OCO3,inactive,inactive,,inactive,inactive,inactive,inactive,,,inactive
CS(=O)(=O)c1ccc(C(=O)C2C(=O)CCCC2=O)c([N+](=O)[O-])c1,inactive,inactive,,inactive,inactive,inactive,inactive,inactive,inactive,1 nM (active)
CCN(CC)C(=O)c1ccc(C2=CC3(CCNCC3)Oc3cccc(O)c32)cc1,inactive,inactive,inactive,inactive,inactive,inactive,,inactive,inactive,inactive
O=c1cccc2n1CC1CNC[C@H]2C1,inactive,18700 nM (active),5900 nM (active),4690 nM (active),,,,,24100 nM (active),4690 nM (active)
CC(O)CN1CCN(CC(=O)[O-])CCN(CC(=O)[O-])CCN(CC(=O)[O-])CC1.[Gd+3] (stereo unspecified),inactive,inactive,inactive,inactive,inactive,inactive,,,inactive,inactive
Fc1cc(Br)ccc1CBr,inactive,inactive,inactive,inactive,inactive,inactive,,inactive,inactive,inactive
C[C@]12CCC(=O)C(O)=C1CC[C@@H]1[C@H]3CCC(=O)[C@@]3(C)CC[C@@H]12,inactive,inactive,,inactive,inactive,inactive,inactive,,inactive,inactive
CCC(=O)O[C@@H]1C=C2CCC3C(CCC4(C)C3CC[C@@H]4OC(=O)CC)C2CC1 (stereo partly specified),inactive,inactive,,inactive,inactive,inactive,inactive,,inactive,inactive
O=C1C(I)=CC(=C(c2cc(I)c(O)c(I)c2)c2ccccc2C(=O)O)C=C1I,inactive,inactive,inactive,,inactive,inactive,inactive,inactive,inactive,
C[C@]12CC[C@@H]3[C@@H](CCC4=CC(=O)CC[C@@H]43)[C@@H]1CC[C@@H]2OC(=O)CCc1ccccc1,inactive,inactive,inactive,,inactive,inactive,inactive,,,inactive
O=S(=O)(F)Cc1ccccc1,inactive,inactive,inactive,,,inactive,,inactive,inactive,

# Reference: PubChem BioAssay (NCATS)
